Shown are actives, neighbours in structure and some others; about 3.4% of the full set was active somewhere.
GPR151 activ – human GPR151 activation | Q8TDV0 | PathHunter beta-arrestin GPR151 cells, luminescence | activation, % at 11.2 µM | hit rate 1% among 650,000; in the data active = activation above about 4.9%
TEAD-YAP inh – TEAD-YAP interaction inhibition; HEK-TIYL cells, TEAD-Gal4/YAP UAS-luciferase luminescence; inhibition, % at 9.12 µM; hit rate 1.4% among 640,000; AID 1259422; in the data active = inhibition above about 32%
MITF inh – blocks human microphthalmia-associated transcription factor | hit rate 0.91% among 650,000 | AlphaScreen MITF homodimerization, bead proximity signal | inhibition, % at 2.6 µM; in the data active = inhibition above about 50%
FBW7 act – activators of human E3 ligase FBW7. AID 1259310. normalized activity (activation), % at 26.1 µM. hit rate 0.13% among 650,000. AlphaScreen FBW7–phospho-cyclin E peptide binding, activator screen; in the data active = normalized activity above about 1.9%;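 note: purified mutant Fbw7 with reduced substrate affinity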
GPR151 conf act – human GPR151 activation, confirmation screen. shares compounds with GPR151 activ. GPR151 PathHunter beta-arrestin cells, luminescence, 90 min; % of EA-reagent control over plate median. activation, % at 11.2 µM. 6,700 tested, under 10 active;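 active = mean percent activation across replicates above the confirmation screen cutoff of 4.91%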
GPR119 counter – activates human GPR119 in a GPR151 counter-screen; activation, % at 11.2 µM; GPR119 PathHunter beta-arrestin cells, luminescence, 90 min; 0 = compound-well median, 100 = enzyme-acceptor control; AID 1508611; shares compounds with GPR151 activ; hit rate 0.3% among 6,700;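 active = mean percent activation in the counterscreen above 29.09%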;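 note: counterscreen on off-target GPR119 to flag nonselective hits from the GPR151 activator screen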
Target sequence (Q8TDV5 whole entry, looked up): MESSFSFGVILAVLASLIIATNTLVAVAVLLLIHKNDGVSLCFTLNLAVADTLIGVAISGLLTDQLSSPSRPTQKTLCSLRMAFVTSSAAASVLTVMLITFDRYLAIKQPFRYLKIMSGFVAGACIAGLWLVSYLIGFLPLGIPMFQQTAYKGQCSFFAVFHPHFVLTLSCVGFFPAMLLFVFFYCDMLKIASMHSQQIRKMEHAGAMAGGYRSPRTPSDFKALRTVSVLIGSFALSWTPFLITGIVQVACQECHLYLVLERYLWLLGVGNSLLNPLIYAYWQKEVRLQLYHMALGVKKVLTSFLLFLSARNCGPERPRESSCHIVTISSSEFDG
Numbers stand for hits.

What do the screens show for `CN(C(=O)C1CC1)c1ccccc1C(=O)NCc1ccccc1`?
GPR151 activ: inactive; TEAD-YAP inh: inactive; MITF inh: inactive; FBW7 act: inactive

How did CC(C)c1ccc(-c2nn(-c3ccccc3)c(=O)c3ccccc23)cc1 do in these assays?
GPR151 activ: 5.2; TEAD-YAP inh: inactive; MITF inh: inactive; FBW7 act: inactive; GPR151 conf act: inactive; GPR119 counter: inactive

What do the screens show for `CCOC(=O)C1CCCCN1Cc1cc(C)c(OC)cc1C` (configuration not stated)?
GPR151 activ: 4.9; TEAD-YAP inh: inactive; MITF inh: inactive; FBW7 act: inactive; GPR151 conf act: inactive; GPR119 counter: inactive

Results for CC12CCC(C(=O)NCc3ccccc3)(OC1=O)C2(C)C (configuration not stated) ?
GPR151 activ: 5.3; TEAD-YAP inh: inactive; MITF inh: inactive; FBW7 act: inactive; GPR151 conf act: inactive; GPR119 counter: inactive

What do the screens show for `N#CCCn1cc(/C=C/C(=O)O)c(-c2cccc([N+](=O)[O-])c2)n1`?
GPR151 activ: inactive; TEAD-YAP inh: inactive; MITF inh: inactive; FBW7 act: inactive

How did CCOc1cc(OCC)c(C=O)cc1Br do in these assays?
GPR151 activ: 6.3; TEAD-YAP inh: inactive; MITF inh: inactive; FBW7 act: inactive; GPR151 conf act: inactive; GPR119 counter: inactive

What do the screens show for `N#Cc1cccc(NC(=O)Cc2ccccc2)c1`?
GPR151 activ: 7.6; TEAD-YAP inh: inactive; MITF inh: inactive; FBW7 act: inactive; GPR151 conf act: inactive; GPR119 counter: inactive

Results for C=CCn1cc(/C=c2\sc3n(c2=O)C(c2ccc(OC)cc2)C(C(=O)OCC)=C(C)N=3)c2ccccc21 (configuration not stated) ?
GPR151 activ: 5.0; TEAD-YAP inh: inactive; MITF inh: inactive; FBW7 act: inactive; GPR151 conf act: inactive; GPR119 counter: inactive

What do the screens show for `COc1ccc(C2C(C#N)=C(N)N(c3ccc(OC)cc3)C3=C2C(=O)CCC3)cc1` (configuration not stated)?
GPR151 activ: inactive; TEAD-YAP inh: inactive; MITF inh: inactive; FBW7 act: inactive

How did CCOC(=O)c1c(C)nc2ccc(Br)cc2c1-c1ccccc1 do in these assays?
GPR151 activ: inactive; TEAD-YAP inh: inactive; MITF inh: inactive; FBW7 act: inactive

Results for O=C1N[C@@H](Cc2c[nH]c3ccccc23)C(=O)N2CCN(C(=O)c3ccc(F)cc3)C[C@H]12 ?
GPR151 activ: 6.4; TEAD-YAP inh: inactive; MITF inh: inactive; FBW7 act: inactive; GPR151 conf act: inactive; GPR119 counter: inactive

How did COC(=O)Cn1ncc(N2CC3(C)CC2CC(C)(C)C3)c(Cl)c1=O (configuration not stated) do in these assays?
GPR151 activ: inactive; TEAD-YAP inh: inactive; MITF inh: inactive; FBW7 act: inactive

How did COc1cc(-c2cnc3c(Nc4ccc5[nH]ccc5c4)nccn23)cc(OC)c1OC do in these assays?
GPR151 activ: inactive; TEAD-YAP inh: inactive; MITF inh: inactive; FBW7 act: inactive

What do the screens show for `Cc1ccc(-c2nnc3sc(NC(=O)CC(C)C)nn23)cc1`?
GPR151 activ: 27; TEAD-YAP inh: inactive; MITF inh: inactive; FBW7 act: inactive; GPR151 conf act: inactive; GPR119 counter: inactive

What do the screens show for `CCOc1ccc(-c2n[nH]c(C)c2Oc2ccc(F)cc2)c(O)c1`?
GPR151 activ: 4.9; TEAD-YAP inh: inactive; MITF inh: inactive; FBW7 act: inactive; GPR151 conf act: inactive; GPR119 counter: inactive

Results for O=C(Nc1ccc2c(c1)OCO2)C1CC12CCN(Cc1cnc(-c3ccccc3)s1)CC2 (configuration not stated) ?
GPR151 activ: inactive; TEAD-YAP inh: inactive; MITF inh: inactive; FBW7 act: inactive

How did CC(=O)N1CCc2cc(Br)cc(S(=O)(=O)N3CCC(O)(c4cccc(C(F)(F)F)c4)CC3)c21 do in these assays?
GPR151 activ: 4.9; TEAD-YAP inh: inactive; MITF inh: inactive; FBW7 act: inactive; GPR151 conf act: inactive; GPR119 counter: inactive

Results for O=[N+]([O-])c1ccc(C2N(c3ccccc3)CCN2c2ccccc2)s1 ?
GPR151 activ: 4.9; TEAD-YAP inh: inactive; MITF inh: inactive; FBW7 act: inactive; GPR151 conf act: inactive; GPR119 counter: inactive

What do the screens show for `CC1CCCCN1c1ncccc1C(=O)NC1CCCC1` (configuration not stated)?
GPR151 activ: 6.4; TEAD-YAP inh: inactive; MITF inh: inactive; FBW7 act: inactive; GPR151 conf act: inactive; GPR119 counter: inactive

What do the screens show for `CC(C(=O)OCC(=O)Nc1ccc(SC(F)F)cc1)N1C(=O)c2ccccc2C1=O` (configuration not stated)?
GPR151 activ: 5.8; TEAD-YAP inh: inactive; MITF inh: inactive; FBW7 act: inactive; GPR151 conf act: inactive; GPR119 counter: inactive

What do the screens show for `CCOC(=O)c1cnc(SCc2nc(N)nc(Nc3ccccc3)n2)nc1N`?
GPR151 activ: inactive; TEAD-YAP inh: inactive; MITF inh: inactive; FBW7 act: inactive

How did Cc1ccc(Nc2cc(C)nn2-c2nc(C)cc(C)n2)cc1 do in these assays?
GPR151 activ: inactive; TEAD-YAP inh: inactive; MITF inh: inactive; FBW7 act: inactive

How did COc1ccc(S(=O)(=O)N2N=C(C)Oc3ccccc3C2=O)cc1 do in these assays?
GPR151 activ: 5.2; TEAD-YAP inh: 44; MITF inh: inactive; FBW7 act: inactive; GPR151 conf act: inactive; GPR119 counter: inactive

What do the screens show for `N#CC1=C(N)OC2=C(C(=O)CC(c3ccccc3)C2)C1c1ccc([N+](=O)[O-])s1` (configuration not stated)?
GPR151 activ: inactive; TEAD-YAP inh: inactive; MITF inh: inactive; FBW7 act: inactive

Results for COC(=O)C(=Cc1cc(OC)c(O)c([N+](=O)[O-])c1)C(=O)OC ?
GPR151 activ: 5.7; TEAD-YAP inh: inactive; MITF inh: inactive; FBW7 act: inactive; GPR151 conf act: inactive; GPR119 counter: inactive

Results for CCC(=O)N1CCN(c2ccc(NC(=O)c3cccs3)cc2)CC1 ?
GPR151 activ: 9.2; TEAD-YAP inh: inactive; MITF inh: inactive; FBW7 act: inactive; GPR151 conf act: inactive; GPR119 counter: inactive

What do the screens show for `O=C(NCCCN1CCOCC1)c1c(O)c2cccc3c2n(c1=O)CCC3`?
GPR151 activ: inactive; TEAD-YAP inh: inactive; MITF inh: inactive; FBW7 act: inactive

What do the screens show for `CCCCN(C)c1nnc(NC(=O)Nc2ccc(Cl)cc2)s1`?
GPR151 activ: 7.5; TEAD-YAP inh: inactive; MITF inh: inactive; FBW7 act: inactive; GPR151 conf act: inactive; GPR119 counter: inactive

How did COc1cc(NS(=O)(=O)c2ccc(NC(=O)c3ccc(C(C)=O)cc3)cc2)ncn1 do in these assays?
GPR151 activ: 5.7; TEAD-YAP inh: inactive; MITF inh: inactive; FBW7 act: inactive; GPR151 conf act: inactive; GPR119 counter: inactive

How did O=C(Nc1ccc(-c2cn[nH]n2)cc1)C1COc2ccc(Cl)cc2C1 (configuration not stated) do in these assays?
GPR151 activ: inactive; TEAD-YAP inh: inactive; MITF inh: inactive; FBW7 act: inactive

Results for CCc1[nH]n2c(=O)c(Cl)c(C)nc2c1-c1cccs1 ?
GPR151 activ: 7.3; TEAD-YAP inh: inactive; MITF inh: inactive; FBW7 act: inactive; GPR151 conf act: inactive; GPR119 counter: inactive

Screens: PubChem, The Scripps Research Institute Molecular Screening Center
